This is a sample that favours compounds with a hit; in the whole collection about 11% have one here.
G9a inh = G9a (human) methyltransferase inhibition. Q96KQ7. G9a H3K9 monomethylation, AlphaScreen, 2 h. 8.8% of 350,000 active. AID 504332. Potency, µM (top dose mostly 102 µM), usual class: inhibitors; also: nearly all actives have a fitted effect of over 75% in size
Target sequence (Q96KQ7 913-1193 limits assumed): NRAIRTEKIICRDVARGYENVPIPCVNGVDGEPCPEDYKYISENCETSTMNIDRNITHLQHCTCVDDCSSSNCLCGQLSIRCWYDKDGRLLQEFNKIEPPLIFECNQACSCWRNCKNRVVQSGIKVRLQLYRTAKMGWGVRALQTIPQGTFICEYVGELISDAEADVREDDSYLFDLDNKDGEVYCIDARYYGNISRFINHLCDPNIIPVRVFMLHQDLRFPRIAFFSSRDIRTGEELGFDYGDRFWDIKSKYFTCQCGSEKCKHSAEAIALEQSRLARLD
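Chemiluminescent proximity detection of H3K9 monomethylation, read after 10 min bead incubation in the dark. Reaction: 20 nM G9a, 500 nM biotin-H3K9 peptide, 20 uM SAM cofactor, 2 h, room temperature, following 15 min enzyme-compound preincubation.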
BAZ2B block = inhibitors of human BAZ2B bromodomain. Q9UIF8. AlphaScreen BAZ2B-H3K14Ac peptide displacement. Potency, µM (top dose mostly 114 µM), hits mostly inhibitors. 4.4% of 360,000 active. AID 504333; also: nearly all actives have a fitted effect of over 60% in size
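AlphaScreen displacement of biotin-H3(5-23)K14Ac peptide (50 nM final) from BAZ2B (50 nM final) in PBS pH 7.4, 0.01% Tween-20; complex preformed 30 min RT, then compounds (top 110 uM) 30 min RT, beads 20 min dark.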
L3MBTL1 inh = blocks human L3MBTL1 | AlphaScreen L3MBTL1–H3K9me1 peptide binding | Potency, µM (top dose mostly 57.1 µM), most hits filed as inhibitors | 0.66% of 230,000 active; also: nearly all actives have a fitted effect of over 60% in size
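L3MBTL1 50 nM + b-AHA-H3(1-15)K9me1 75 nM, 30 min RT; compound added, 30 min RT; streptavidin donor/Ni-chelate acceptor beads 10 ug/mL each final, 30 min RT dark; AlphaScreen read.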
HP1b chromo inh = inhibitors of HP1-beta chromodomain binding to methylated histone tails. AID 540317. 0.56% of 390,000 active. AlphaScreen HP1-beta / biotin-H3K9me3 peptide binding. Potency, µM (titrated, usually from 114 µM), most hits filed as inhibitors; also: nearly all actives have a fitted effect of over 70% in size
Target sequence (P83916 whole entry, looked up): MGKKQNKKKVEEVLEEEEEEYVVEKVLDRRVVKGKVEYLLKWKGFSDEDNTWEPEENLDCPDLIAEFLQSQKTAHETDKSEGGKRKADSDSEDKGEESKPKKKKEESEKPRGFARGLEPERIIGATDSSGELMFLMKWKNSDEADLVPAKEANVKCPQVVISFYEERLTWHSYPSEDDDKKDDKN
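Compound inhibition of the preformed complex between 50 nM HP1-beta and 50 nM biotinylated H3K9me3 peptide was read by AlphaScreen. Buffer was PBS pH 7.4 with 0.01% Tween-20. Incubations ran 30 min at room temperature, with 10 ug/mL donor/acceptor beads.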
JMJD2A Tudor inh = blocks the human JMJD2A Tudor domain. AlphaScreen JMJD2A-Tudor / H3K4me3 peptide binding. Potency, µM (series often up to 114 µM), actives largely listed as inhibitors. 4.4% of 390,000 active. AID 504339; also: nearly all actives have a fitted effect of over 50% in size
A number is an active result; n = inactive; u = inconclusive; x = no result shown; ! = a repeat was not active; [ ] = another dose, or the depositor's remark. Calls follow the shape of the dose curve; as a rule, active = well fitted inhibition curve with a large enough effect; inconclusive = small, poorly fitted or top-dose-only effect; inactive = no such curve, though single readings can be large or run the other way.

SMILES | G9a inh | BAZ2B block | L3MBTL1 inh | HP1b chromo inh | JMJD2A Tudor inh
Oc1ccc(-c2nc3ccccc3nc2-c2ccccc2)cc1 | n | n | n | n | n
CCCCOC(=O)Nc1ccc(C(C)C)cc1 | n | n | n | n | n
Nc1c2c(nc3cccc(Cl)c13)N(c1ccccc1)CC2 | n | n | x | n | n
COc1ccc(CCNC(=O)c2cn(C)c3ccc(S(=O)(=O)N(C)C)cc3c2=O)cc1OC | n | x | x | n | n
COc1ccc(Cn2nnnc2C(c2cc3ccc(OC)cc3[nH]c2=O)N2CCCCCC2)cc1 (configuration not stated) | 8.9µM | n | n | n | n
CCCn1c2ccc(F)cc2c2nnc(SCCN(CC)CC)nc21 | n | n | x | n | u
N#C/C(=C/c1ccc(-c2cc([N+](=O)[O-])ccc2Cl)o1)C(N)=O | x | u | x | n | n
COc1cc(NC(=O)C(CCSC)NS(=O)(=O)c2ccc3c(c2)oc(=O)n3C)cc(OC)c1 (configuration not stated) | n | n | x | n | n
Cc1ccc(OC(=O)COc2ccccc2)c(-n2nc3ccccc3n2)c1 | n | 56µM | x | n | n
Nn1cnnc1SC1CCCCC1NS(=O)(=O)c1ccccc1 (configuration not stated) | u | 71µM | n | n | n
O=C(CN1CCN(c2ccccn2)CC1)N1c2ccccc2CCc2ccccc21 | 8.9µM | 32µM | n | 18µM | 3.2µM
CCc1ccc2[nH]c(=O)c(CN(Cc3ccccc3)Cc3nnnn3Cc3ccco3)cc2c1 | 10µM | n | n | n | u
COc1cc(C(=O)N=c2sc3ccccc3n2C)cc(OC)c1OC | n | n | n | n | 50µM
COc1ccc(NC(=O)CSc2nc(-c3ccco3)nc3cc(=O)[nH]n23)cc1 | n | 79µM | x | n | n
COc1cc(/C=N/NC(=O)C2(O)c3ccccc3-c3ccccc32)ccc1O | u | n | n | n | n
COc1ccc(-c2cn3nc(SCC(=O)Nc4ccc(C)c(Cl)c4)ccc3n2)cc1 | n | n | x | n | n
O=C(Cn1ncc2c1-c1ccccc1OC2)N1CCN(Cc2ccc3c(c2)OCO3)CC1 | 15.8µM | n | x | n | n
COC(=O)c1cc(C)[nH]c2c(C)cc3nc4ccccc4c3c12 | n[0.501 µM] | n | n | n | n
CCN(CC)C1CC(=O)N(c2cccc(C)c2)C1=O (configuration not stated) | 11.2µM | n | n | x | x
CCOc1cc(CNCCN2CCOCC2)ccc1OCc1ccccc1Cl | 50µM | n | n | n | n
CCOc1ccc(C=NNc2ccc(S(=O)(=O)Nc3ccccc3C(=O)O)cc2[N+](=O)[O-])cc1OC | x | x | u | u | 20µM
O=S(=O)(c1ccc2c(c1)OCCO2)N1CCN(S(=O)(=O)c2ccccc2OC(F)(F)F)CC1 | x | x | x | x | n
CCCCOc1cccc(C(=O)Nc2cc3nn(-c4ccc(F)cc4)nc3cc2C)c1 | n | n | x | n | n
Cc1ccc(OCC(=O)Nc2c(C)ccc3nsnc23)cc1 | x | n | x | n | n
COC(=O)c1cc(NS(=O)(=O)c2ccc(Cl)c(N3C(=O)c4ccc(C(=O)O)cc4C3=O)c2)cc(C(=O)OC)c1 | n | 0.794µM | x | n | n
SMILES | G9a inh | BAZ2B block | L3MBTL1 inh | HP1b chromo inh | JMJD2A Tudor inh
CCCCCCC(=O)N(O)C1CC(=O)N(c2ccc(C)cc2)C1=O (configuration not stated) | 1.26µM | n | x | u | 14.1µM
CCOC(=O)c1ccc(NC(=O)C2=C(C)Nc3nc(SCc4ccc(Cl)cc4)nn3C2c2ccc(C)cc2)cc1 (configuration not stated) | n | n | x | n | n
CC[N+](C)(CC)CCOC(=O)C(O)(c1ccccc1)C1CCCCC1 (configuration not stated) | n[12.7 µM] | n | n | n | n
Cc1cn(C)c(CC(=O)NCc2ccc(F)cc2)c1C(=O)O | n | n | x | n | n
ClC(CCN1CCN(Cc2ccccc2)CC1)c1ccccc1 (configuration not stated) | x | x | x | n | 50µM
O=c1c(S(=O)(=O)c2ccccc2)cn(Cc2cccc(F)c2)c2cc(N3CCOCC3)c(F)cc12 | n | n | x | n | n
S=C(NCc1ccncc1)NC1CCCC1 | 50µM | n | n | n | n
CCCC(=O)NC(c1ccc(N(C)C)cc1)c1c(O)ccc2ccccc12 (configuration not stated) | 31.6µM | 17.8µM | u | 50.1µM | 31.6µM
CCOC(=O)C1CCN(C2=C(NS(=O)(=O)c3ccc(Cl)cc3)C(=O)c3ccccc3C2=O)CC1 | 4.5µM | 8.9µM | u | u | 11µM
CC(=O)c1ccccc1OCCCCN1CCCCC1 | 25µM | u | n | u | 25µM
CC[N+](C)(CC)CCC/C(=N/O)C(O)(c1ccccc1)c1ccccc1 | 50µM | n | n | n | u
COc1ccc(NC(=O)C(OC(=O)CNC(=O)c2ccccc2)c2ccccc2)cc1F (configuration not stated) | x | x | x | x | n
CC(C)Oc1ccc(CNC(=O)c2sc3ncccc3c2-n2cccc2)cc1 | n | n | x | n | n
CCCC(=O)NC(c1ccc(Cl)cc1)c1ccc2cccnc2c1O (configuration not stated) | n | n | n | n | n
COc1cccc(NC(=O)c2c(N3CCCC3=O)c3cc(C)ccc3n2C)c1 | n | n | x | n | n
O=C(O)c1cc2c(ccc3ccccc32)oc1=O | u | n | x | x | x
O=C(NCc1n[nH]c(=S)n1-c1ccc(F)cc1)c1ccco1 | 22µM | n | x | n | 22µM
CC(C)CCC(O)(CCC(C)C)C(=O)NNc1ccccc1 | 50µM | n | n | n | n
O=C1Nc2ccccc2N=C(c2ccccc2)C1N1CCOCC1 (configuration not stated) | 39.8µM | n | n | n | n
CCCCN1C(=O)/C(=C/C=C2\Oc3ccccc3N2CC)SC1=S | n[0.501 µM] | u | n | n | n
C/C(=N\NC(=O)c1ccc(Cl)c(Cl)c1)c1ccccn1 | n | 7.94µM | x | n | u
CCC(=O)/C=C1/Sc2ccc(OC)cc2N1CC | n | n | n | n | n
CN(Cc1cn(-c2ccccc2)nc1-c1cc2ccccc2o1)C(=O)CCC(=O)O | n | n | n | n | 32µM
COc1ccc(-c2ccc(=O)n(CC(=O)Nc3ccc(N(C)C)cc3)n2)cc1 | 5µM | 32µM | x | u | 56µM
CCC(=O)NCc1nc2ccccc2n1Cc1ccccc1 | n | n | x | n | n
SMILES | G9a inh | BAZ2B block | L3MBTL1 inh | HP1b chromo inh | JMJD2A Tudor inh
CC(C)(C)C(=O)Nc1cccc(C(=O)OCc2cc(=O)n3nc(C4CCCCC4)sc3n2)c1 | n | n | x | n | n
COCCNC(=O)c1ccc2c(=O)n(CCCN3CCCC3=O)c(=S)[nH]c2c1 | u | u | x | n | u
Fc1ccc(CNC(=S)NC2CCCC2)cc1 | n | n | n | n | n
COc1ccc2cc3cc(C(=O)N4CCN(c5ccccc5F)CC4)oc3nc2c1 | n | x | x | n | n
COc1ccc2c(c1)-c1nc(NC(=O)c3ccc(OC)c(Br)c3)sc1CC2 | n | u | x | n | n
Cc1nc2scc(C)n2c(=O)c1S(=O)(=O)NC(C)c1ccccc1 (configuration not stated) | n | n | x | n | 25.1µM
